# Experimental data reported in PubChem BioAssay AID2185 (Vanderbilt High Throughput Screening Facility, 2009).
# Entries with a potency or affinity are not part of this list. Unmarked numbers belong to inactive results. No rule for the calls is given here.
# Molecular target: Metabotropic glutamate receptor 4 (Rattus norvegicus) (UniProt P31423)
# Experiment: PubChem AID 2185
# Settings: HEK/GIRK cells expressing rat mGluR4, thallium flux PAM; stronger effect = higher value
# Chain of Metabotropic glutamate receptor 4 (Rattus norvegicus) (P31423 whole entry, looked up): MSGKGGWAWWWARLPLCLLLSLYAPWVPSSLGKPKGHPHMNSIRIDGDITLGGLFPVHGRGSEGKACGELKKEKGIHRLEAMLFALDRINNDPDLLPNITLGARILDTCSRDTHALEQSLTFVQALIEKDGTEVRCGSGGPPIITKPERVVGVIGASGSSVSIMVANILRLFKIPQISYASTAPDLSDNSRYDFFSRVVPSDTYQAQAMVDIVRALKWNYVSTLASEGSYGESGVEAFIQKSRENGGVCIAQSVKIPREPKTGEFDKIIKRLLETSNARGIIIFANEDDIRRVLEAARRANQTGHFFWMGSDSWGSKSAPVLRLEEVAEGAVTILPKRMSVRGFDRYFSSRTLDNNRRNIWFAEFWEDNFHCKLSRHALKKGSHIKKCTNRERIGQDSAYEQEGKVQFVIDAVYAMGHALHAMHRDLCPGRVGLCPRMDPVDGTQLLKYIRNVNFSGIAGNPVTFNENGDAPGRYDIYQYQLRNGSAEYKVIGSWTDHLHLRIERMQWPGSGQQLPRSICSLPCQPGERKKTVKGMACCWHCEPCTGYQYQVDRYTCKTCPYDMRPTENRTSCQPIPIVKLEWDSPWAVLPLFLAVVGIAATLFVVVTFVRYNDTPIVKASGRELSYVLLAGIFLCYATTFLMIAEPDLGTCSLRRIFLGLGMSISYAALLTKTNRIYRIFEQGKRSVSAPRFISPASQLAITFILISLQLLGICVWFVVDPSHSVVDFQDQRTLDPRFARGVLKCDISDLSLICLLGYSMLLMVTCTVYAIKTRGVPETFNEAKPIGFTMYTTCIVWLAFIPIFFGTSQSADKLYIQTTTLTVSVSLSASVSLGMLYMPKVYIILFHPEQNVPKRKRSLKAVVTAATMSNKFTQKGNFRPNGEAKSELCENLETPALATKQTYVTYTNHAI
structure (smiles),measurement,value
N#Cc1ccc(NC(=O)c2ccccn2)cc1C(F)(F)F,% glutamate max,26.3%
